Source: PubChem BioAssay (NCATS)
For part of these data: Potency and affinity values are given separately. Calls of active or inactive are those of the source. No rule for the calls is given here.

What was measured:
[1] = Ebola virus entry assay, green fluorescence channel
[2] = Ebola virus entry assay, blue channel fluorescence
[3] = Ebola virus entry assay, ratio channel
[4] = Ebola virus entry assay, green channel fluorescence
[5] = Ebola virus entry assay, reporter ratio channel; Channel type: primary
[6] = Ebola virus entry assay, blue channel (ratio component)

Measured: efficacy
For efficacy in this document: 0% is about no effect.

Cl/C(=C\n1cncn1)c1ccc(Cl)cc1Cl
inactive: [1] -16.7% | [2] | [3] | [4] | [5] | [6]

Cc1ncc(COP(=O)(O)O)c(C=O)c1O
inactive: [1] -34.1% | [2] | [3] | [4] | [5] | [6]

CCCCCN(CCCCC)C(=O)C(CCC(=O)O)NC(=O)c1ccc(Cl)c(Cl)c1 (centres undefined)
inactive: [1] 12.6% | [2] | [3] | [4] | [5] | [6]

O=c1cc(CO)occ1O
inactive: [1] 16.7% | [2] | [3] | [4] | [5] | [6]

CCCCCC(N)=O
inactive: [1] 10.6% | [2] | [3] | [4] | [5] | [6]

CN(C)C(=O)CNC(=O)Cc1ccccc1
inactive: [1] 16.6% | [2] | [3] | [4] | [5] | [6]

Cc1ccc(S(=O)(=O)NC(=O)NC2CCCC2)cc1
inactive: [1] -11.6% | [2] | [3] | [4] | [5] | [6]

Cc1ncc(CSSCc2cnc(C)c(O)c2CO)c(CO)c1O
inactive: [1] -36.5% | [2] | [3] | [4] | [5] | [6]

CC(=O)OCC1=C(C(=O)O)N2C(=O)[C@@H](NC(=O)CSc3ccncc3)[C@H]2SC1
inactive: [1] -6.58% | [2] | [3] | [4] | [5] | [6]

O=C(O)CNC(=O)c1ccccc1I
inactive: [1] -12.8% | [2] | [3] | [4] | [5] | [6]

CCOC(=O)c1ncn2c1CN(C)C(=O)c1c(I)cccc1-2
inactive: [1] 19.2% | [2] | [3] | [4] | [5] | [6]

C/C=C/c1ccc(OC)cc1
inactive: [1] -25.2% | [2] | [3] | [4] | [5] | [6]

C[N+](C)(C)CCOC(=O)C(O)(c1ccccc1)c1ccccc1
inactive: [1] -27.9% | [2] | [3] | [4] | [5] | [6]

CNC(=O)c1cnn(-c2nc(N)c3ncn([C@@H]4O[C@H](CO)[C@@H](O)[C@H]4O)c3n2)c1
inactive: [1] 20.7% | [2] | [3] | [4] | [5] | [6]

C=CCSCC1Nc2cc(Cl)c(S(N)(=O)=O)cc2S(=O)(=O)N1 (centres undefined)
inactive: [1] -29.5% | [2] | [3] | [4] | [5] | [6]

CSc1ccc(C(=O)c2[nH]c(=O)[nH]c2C)cc1
inactive: [1] 19.8% | [2] | [3] | [4] | [5] | [6]

CCCCNc1cc(C(=O)O)cc(S(N)(=O)=O)c1Oc1ccccc1
inactive: [1] -14.8% | [2] | [3] | [4] | [5] | [6]

O=C(CCNNC(=O)c1ccncc1)NCc1ccccc1
inactive: [1] -17% | [2] | [3] | [4] | [5] | [6]

OC[C@@H](O)[C@@H](O)[C@H](O)[C@H](O)CO
inactive: [1] 11.8% | [2] | [3] | [4] | [5] | [6]

CC[N+]1(CC)CCC(=C(c2ccccc2)c2ccccc2)C1C (centres undefined)
inactive: [1] 13% | [2] | [3] | [4] | [5] | [6]

CCOC(=O)C(c1c(O)c2ccccc2oc1=O)c1c(O)c2ccccc2oc1=O
inactive: [1] 18.5% | [2] | [3] | [4] | [5] | [6]

CC1(C)OC(=O)Nc2ccc(Br)cc21
inactive: [1] -21.5% | [2] | [3] | [4] | [5] | [6]

C[C@H](CCC(=O)O)[C@H]1CC[C@H]2[C@@H]3C(=O)C[C@@H]4CC(=O)CC[C@]4(C)[C@H]3CC(=O)[C@]12C
inactive: [1] -7.14% | [2] | [3] | [4] | [5] | [6]

CC(C)Cn1cnc2c1c(=O)n(C)c(=O)n2C
inactive: [1] -27.1% | [2] | [3] | [4] | [5] | [6]

CNC(C)Cc1ccc2c(c1)OCO2 (centres undefined)
inactive: [1] -15.1% | [2] | [3] | [4] | [5] | [6]

CCN(CC)C(=O)c1cccc(C)c1
inactive: [1] -20% | [2] | [3] | [4] | [5] | [6]

CC(O)Cn1cnc2c1c(=O)n(C)c(=O)n2C (centres undefined)
inactive: [1] 6.04% | [2] | [3] | [4] | [5] | [6]

C[C@@]12CCC[C@H]1[C@@H]1CC[C@H]3C[C@@H](O)CC[C@]3(C)[C@H]1CC2
inactive: [1] -12.6% | [2] | [3] | [4] | [5] | [6]

CN1C(=O)CC(c2ccccc2)C1=O (centres undefined)
inactive: [1] 12.2% | [2] | [3] | [4] | [5] | [6]
